Screening results from PubChem.
The list is not random: actives were taken first. Their share in the collection is about 2.5%.
L3MBTL1 inh – qHTS Assay for the Inhibitors of L3MBTL1. actives 0.66% (n = 230,000). AlphaScreen L3MBTL1–H3K9me1 peptide binding. AID 485360, 2010. Lethal(3)malignant brain tumor-like protein 1 (Homo sapiens), Q9Y468. Potency, µM (series often up to 57.1 µM), without a hit: top-dose activity, negative = inhibition, most hits filed as inhibitors; also: % is scaled to controls: 0 for no effect and ±100 for the full control effect; nearly all actives have a fitted effect of over 60% in size
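L3MBTL1 50 nM + b-AHA-H3(1-15)K9me1 75 nM, 30 min RT; compound added, 30 min RT; streptavidin donor/Ni-chelate acceptor beads 10 ug/mL each final, 30 min RT dark; AlphaScreen read.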
WRN helicase inh – qHTS for Inhibitors of WRN Helicase | Potency, µM (top dose mostly 114 µM), for the others: top-dose activity change, negative = inhibition, usual class: inhibitors | WRN helicase unwinding, fluorescent forked duplex, kinetic | actives 0.46% (n = 360,000) | AID 651768, 2012 | Bifunctional 3'-5' exonuclease/ATP-dependent helicase WRN (Homo sapiens), Q14191; also: % is scaled to controls: 0 for no effect and ±100 for the full control effect; nearly all actives have a fitted effect of over 55% in size
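Screening of the MLSMR collection measured strand separation of a quenched forked DNA duplex (100 nM) by 20 nM WRN with 2 mM ATP, all final. Compounds were preincubated with enzyme 15 min at room temperature.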
POLB inh – qHTS Assay for Inhibitors of DNA Polymerase Beta; Pol beta primer extension/strand displacement, fluorescence kinetic; Potency, µM (titrated, usually from 114 µM), inactives show at the top dose activity change, negative = inhibition, actives largely listed as inhibitors; actives 1.3% (n = 340,000); also: % is scaled to controls: 0 for no effect and ±100 for the full control effect
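Values derive from four-parameter Hill fits of normalized kinetic data: reads at 0 and 10 min following addition of 50 nM substrate to 10 nM Pol beta preincubated 15 min with compound.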
Pol kappa inh – qHTS for Inhibitors of Polymerase Kappa; purified Pol kappa, fluorescent DNA synthesis assay, 10 min; AID 588579, 2011; DNA polymerase kappa (Homo sapiens), Q9UBT6; Potency, µM (titrated, usually from 107 µM), for inactives: at the highest dose activity, negative = inhibition, usual class: inhibitors; actives 0.53% (n = 400,000); also: % is scaled to controls: 0 for no effect and ±100 for the full control effect
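Pol kappa 10 nM + cpd, 15 min RT; start w/ substrate 50 nM final; fluorescence kinetic read, 0 and 10 min. Neg ctrl: buffer, no enzyme.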
Pol eta inh – qHTS for Inhibitors of Polymerase Eta; recombinant Pol eta, fluorescent DNA replication assay; DNA polymerase eta (Homo sapiens), Q9Y253; actives 1.2% (n = 390,000); Potency, µM (highest dose often 114 µM), inactives show at the top dose activity change, negative = inhibition, hits mostly inhibitors; also: % is scaled to controls: 0 for no effect and ±100 for the full control effect
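Pol eta at 10 nM preincubated with compounds 15 min at room temperature; reaction started with fluorescent substrate (50 nM final) and read kinetically at 0 and 10 min.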
Pol iota inh – qHTS for Inhibitors of Polymerase Iota | Potency, µM (highest dose often 115 µM), without a hit: at the top dose activity, negative = inhibition, hits mostly inhibitors | actives 1% (n = 390,000) | DNA polymerase iota (Homo sapiens), Q9UNA4 | Pol iota fluorescent replication assay, 10 min
Target sequence (Q9UNA4 whole entry, looked up): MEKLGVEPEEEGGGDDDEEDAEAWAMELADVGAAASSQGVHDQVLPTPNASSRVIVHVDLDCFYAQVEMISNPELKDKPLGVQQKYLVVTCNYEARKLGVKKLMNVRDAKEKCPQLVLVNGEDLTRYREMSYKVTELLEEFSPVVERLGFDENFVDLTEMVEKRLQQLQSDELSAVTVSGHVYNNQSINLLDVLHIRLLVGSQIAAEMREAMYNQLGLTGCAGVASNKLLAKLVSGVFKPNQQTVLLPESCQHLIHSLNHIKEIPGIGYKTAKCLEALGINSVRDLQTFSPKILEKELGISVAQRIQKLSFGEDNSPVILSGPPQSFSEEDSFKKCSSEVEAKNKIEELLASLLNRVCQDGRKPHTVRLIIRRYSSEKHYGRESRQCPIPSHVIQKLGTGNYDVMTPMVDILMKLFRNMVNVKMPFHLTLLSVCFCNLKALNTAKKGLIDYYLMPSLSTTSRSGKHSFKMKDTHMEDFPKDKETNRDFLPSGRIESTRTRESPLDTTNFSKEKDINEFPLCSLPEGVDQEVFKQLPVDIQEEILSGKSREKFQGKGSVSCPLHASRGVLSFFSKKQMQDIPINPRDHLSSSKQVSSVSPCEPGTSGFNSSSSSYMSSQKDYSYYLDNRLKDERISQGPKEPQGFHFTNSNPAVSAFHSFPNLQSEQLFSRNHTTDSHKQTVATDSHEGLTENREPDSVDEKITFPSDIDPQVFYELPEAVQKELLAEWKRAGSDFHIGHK
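Fluorescent replication assay read twice, at 0 min and 10 min after adding 50 nM (final) substrate. Enzyme (10 nM) and compounds were first incubated 15 min at room temperature; enzyme-free buffer wells were negative controls.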
* = called active by the depositor; ? = inconclusive; / = no result given; ! = repeats disagree; [ ] = remark or other dose. Calls follow the shape of the dose curve; as a rule, active = well fitted curve in the direction sought with a large enough effect; inconclusive = small, poorly fitted or top-dose-only effect, or another doubt; inactive = no such curve, though single readings can be large; an effect the other way counts as inactive or inconclusive. Potency is read from the fitted curve at half-maximal effect.

SMILES | L3MBTL1 inh | WRN helicase inh | POLB inh | Pol kappa inh | Pol eta inh | Pol iota inh
O=S(=O)(c1ccc(F)cc1)N1CCc2ccccc2C1 | 5% | -22% | 32% | -9% | -9% | 170%
O=C(CSc1nnc2ccccn12)NC(=O)c1ccccc1Cl | -8% | -20% | / | ? | 40µM* | 28µM*
O=C1CN(S(=O)(=O)c2cc(Cl)ccc2Cl)c2ccccc2N1 | / | -11% | 2% | 4% | -18% | 67%
COc1cccc(/C=N/NC(=O)CCc2n[nH]c(=O)[nH]c2=O)c1O | 12% | -25% | 3% | -7% | -20% | -3%
C[C@H](NS(=O)(=O)c1ccc(Cl)c(Cl)c1)C(=O)OCc1cc(=O)n2cc(Br)ccc2n1 | ? | -3%[11.6 µM] | 14µM* | -25% | ? | ?
COc1cccc(N2CC(C(=O)Nc3nnc(SCC(=O)NCc4ccco4)s3)CC2=O)c1 (stereo not drawn) | / | -30% | ? | ? | 32µM* | 40µM*
C[C@H](Cc1ccc(O)c(O)c1)[C@@H](C)Cc1ccc(O)c(O)c1 | / | / | 0.79µM* | 1.7µM* | 3.2µM* | 1.8µM*!
NC(=O)N/N=C/c1ccc(-c2cccc(C(F)(F)F)c2)o1 | 4% | 2% | -24% | 0% | -4% | 9%
O=C(Oc1coc(CSc2nnc(NC(=O)c3cccs3)s2)cc1=O)c1ccccc1 | ? | -34% | 13µM* | ? | ? | ?
O=C(NCc1ccco1)c1nn2c(C(F)(F)F)cc(-c3cccs3)nc2c1Br | / | -38% | 89µM* | -10% | -15% | 5%
CCN(CC)CCC(c1ccc2c(c1)OCO2)c1c(OC)cc(OC)c2ccc(=O)oc12 (stereo not drawn) | / | 8% | 1% | 23% | -10% | -9%
CCC(=O)c1ccc(OCC(=O)Nc2ccccc2N2CCCCC2)cc1 | / | 6% | 39% | 9% | 3% | 10%
Cc1ccc(C)c2c1CCCC2=O | / | 3% | / | / | -6% | /
CC(C)c1ccc(CNC(=O)CCc2ccccc2)cc1 | 38% | -2% | 15% | 10% | -9% | 13%
Cc1ccc(C(=O)NCC(=O)OCN2C(=O)c3ccccc3C2=O)cc1C | 0% | -6% | / | -6% | -13% | 18%
O=C(/C=C/c1ccco1)Nc1nc(-c2ccccn2)cs1 | / | ? | 25µM* | 32µM* | ? | ?
N#Cc1c(NC(=O)c2ccc([N+](=O)[O-])o2)sc2c1CCC2 | / | -16% | 20µM* | ? | ? | ?
C=CCOC(=O)C1=C[C@H](c2ccc(C(F)(F)F)cc2)C[C@H](OCCCCO)O1 | / | -2% | / | -12% | -3% | -15%
O=C1CCCN1c1cc(Cl)cc(Cl)c1 | 28% | -4% | 38% | -10% | -10% | 74%
COc1ccc(CC(NC(C)=O)C(=O)N2CCN(C(=O)N(C(C)C)C(C)C)CC2)cc1 (stereo not drawn) | 8% | 13% | 13% | -1% | -16% | 36%
CCCCn1nnc(NC(=O)Cc2ccc(Cl)cc2)n1 | / | 1% | -3% | 5% | -18% | 3%
C/C(=N/Nc1ncc(Br)cn1)c1ccc(Br)cc1 | 13% | 8% | 1% | 1% | -7% | 110%
CCOC(=O)NC1(NC2CCCCC2)Oc2ccccc2O1 | ? | -27% | 25µM* | 79µM* | -1% | 71µM*
O=C(Nc1nc2c(Cl)cccc2s1)c1ccc([N+](=O)[O-])o1 | -5% | -30% | 4% | -13% | 50µM* | 31%
COc1ccc(CCNC(=O)/C=C/c2ccco2)cc1OC | -7% | -7% | 11% | -21% | 2% | ?
SMILES | L3MBTL1 inh | WRN helicase inh | POLB inh | Pol kappa inh | Pol eta inh | Pol iota inh
Cc1cc2c(c(=O)o1)C1O[C@](c3ccsc3)(Cc3cc(C#N)ccc31)O2 | / | / | 10µM* | / | / | /
C=CCOc1ccc(/C=C2\SC(=S)N(NS(=O)(=O)c3ccccc3)C2=O)cc1 | / | -5%[11.6 µM] | ? | -18% | 25µM* | ?
Cc1cc(C)nc(S/C=C/C(=O)c2ccccc2F)n1 | -2% | ? | -11% | -16% | -4% | 4.5µM*
CN(C)c1ccc(/C=C/c2nccc3ccccc23)cc1 | / | / | / | -14% | / | 21%
CC(C)(C)c1csc(NC(=O)Cc2cccs2)n1 | -18% | -14% | 22µM* | -16% | -28% | 72%
CC1=Nc2ccccc2/C1=C\c1nc(-c2ccc(C(F)(F)F)cc2)oc1O | -1% | ? | 16% | -13% | 55% | 8.9µM*
CC(=O)c1ccc(Nc2nc(C(N)C(C)C)cs2)cc1 (stereo not drawn) | / | -4% | / | / | / | /
O=C(NC(=S)Nc1ccc(Cl)c(C(=O)O)c1)c1cccc(COc2ccccc2)c1 | / | -6%[11.6 µM] | 40µM* | -22% | 79µM* | -11%
N#Cc1c(-c2ccccc2)nc(SCc2ccc(Cl)cc2)[nH]c1=O | / | -25% | ? | -2% | 79µM* | ?
O=c1cc(O)n(C2CCCCCC2)c(=O)[nH]1 | / | 0% | 27% | 11% | -4% | ?
Cc1cccc(C2N(c3ccc(F)cc3)C(=O)C3CCCN32)c1 (stereo not drawn) | / | -3% | / | 17% | -15% | 20%
O=c1c(O)c(-c2ccc(O)cc2O)oc2cc(O)cc(O)c12 | ? | / | 4.5µM* | 4.2µM* | 7.9µM* | 4µM*
C#CCOCCOCCOCCNc1nc(N2CCN(C(=O)[C@H](CCC(=O)O)n3cc(C(N)Cc4ccc(O)cc4)nn3)CC2)nc(N2CCN(C(=O)[C@H](Cc3cc4ccccc4[nH]3)n3cc(C(N)[C@H](C)CC)nn3)CC2)n1 (stereo partly drawn) | ? | -9% | -1% | 9% | -6% | 18%
NC(=S)N=Nc1c(O)cc(O)c2[nH]c(=O)ccc12 | / | 16µM* | / | ? | 1.8µM* | 3.2µM*
O=C(N/N=C/c1ccc(-c2cccc([N+](=O)[O-])c2)o1)c1ccccc1O | -1% | -4%[11.6 µM] | ? | 6% | 50µM* | 48%
Cc1nc(-c2cccc(NC(=O)C(C)Oc3ccccc3)c2)cs1 (stereo not drawn) | / | -34% | -11% | -4% | 28µM* | ?
NC(Cc1cccc(-c2ccccc2CP(=O)(O)O)c1)C(=O)O (stereo not drawn) | / | / | 1%[57.1 µM] | -6%[60.1 µM] | 0%[57.1 µM] | 7%[58.9 µM]
